# Screening data deposited in PubChem BioAssay by Sanford-Burnham Center for Chemical Genomics.
# CYP2C19 act: cytochrome P450 2C19 (human) activation; recombinant CYP2C19, luciferin-H EGE luminescence; hits give high values; 0 = fully inhibited enzyme, 1 = untreated enzyme; 96,000 tested, under 10 active; P33261; AID 1025; activation factor at 5 µM;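 active means activation factor of at least 2 at 5 µM in the primary screen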;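 further: 0 = wells with 2.5 mM tranylcypromine and 1 = vehicle-only wells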
# Target sequence (P33261 whole entry, looked up): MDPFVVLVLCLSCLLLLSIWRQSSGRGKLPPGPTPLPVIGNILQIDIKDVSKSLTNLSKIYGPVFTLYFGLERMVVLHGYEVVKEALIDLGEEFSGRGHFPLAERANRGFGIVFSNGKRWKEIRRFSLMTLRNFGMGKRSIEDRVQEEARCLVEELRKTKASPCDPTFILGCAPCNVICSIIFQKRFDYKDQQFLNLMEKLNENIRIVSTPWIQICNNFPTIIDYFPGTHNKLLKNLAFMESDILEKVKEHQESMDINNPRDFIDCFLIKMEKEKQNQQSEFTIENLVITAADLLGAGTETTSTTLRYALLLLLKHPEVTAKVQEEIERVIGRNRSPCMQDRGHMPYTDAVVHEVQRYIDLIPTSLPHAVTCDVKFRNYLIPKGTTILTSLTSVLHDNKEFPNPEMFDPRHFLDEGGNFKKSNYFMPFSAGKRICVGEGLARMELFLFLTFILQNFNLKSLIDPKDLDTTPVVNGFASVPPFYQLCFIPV
# CYP2C9 activ: increases human cytochrome P450 2C9 activity | P11712 | recombinant CYP2C9, luciferin-H conversion, luminescence; hits give high values; factor 1 = untreated enzyme, 0 = blocked | activation factor at 5 µM | 1.4% of 96,000 active | AID 1024;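 active means activation factor of 2 or more for CYP2C9 at a 5 µM dose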;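 further: 0 = sulfaphenazole-blocked wells and 1 = vehicle-only wells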
# CYP2C9 inh: blocks human cytochrome P450 2C9 | CYP2C9 Supersomes, luciferin-H conversion, luminescence | inhibition, % at 5 µM | 20% of 96,000 active;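 active means blocking of liver enzyme CYP2C9 beyond about 50% at 5 µM, limit read from the data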
# CYP2C19 inhib: blocks human cytochrome P450 2C19 | P33261 | CYP2C19 Supersomes, luciferin-H EGE luminescence, 30 min | inhibition, % at 5 µM | 21% of 96,000 active | AID 778;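 active means CYP2C19 inhibition above a set limit at 5 µM in the primary screen, cut at about 50% in these data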;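 further: plate controls were negative control wells for no effect and 2.5 mM tranylcypromine positive control for full effect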
# Starred values were filed as active, the others as inactive. Hits are enriched below; roughly 31% of the tested compounds scored in any of these assays.
SMILES,CYP2C19 act,CYP2C9 activ,CYP2C9 inh,CYP2C19 inhib
Cc1ccc(N(CC(=O)NC2CCCCCC2)S(=O)(=O)c2c(C)nn(C)c2C)cc1,0.6,0.7,34.8,41.6
CCC(C(=O)c1ccccc1)N(C(=O)c1ccccc1Cl)N1C(=O)C2C3C=CC(C3)C2C1=O (stereo unspecified),0.5,1,4.6,48.5
CN(C)S(=O)(=O)c1cccc(C(=O)OCC(=O)Nc2ccccc2OC(F)F)c1,0.9,0.9,5.9,7.1
O=C(Nc1ccc(Cl)cc1)N(C1=NCCC1)c1ccc(OC(F)F)cc1,0.7,0.4,61.1*,26.5
O=C(CN(Cc1ccc(F)cc1)C(=O)C1CSC(=O)C1)NC1CCCCC1 (stereo unspecified),0.6,0.9,10.7,39.9
Cc1c(-c2ccccc2)[n+](=O)c(-c2ccco2)c(C)n1[O-],0.1,1,-4.0,87.2*
CN(C)c1ccc(NC(=O)Oc2ccccc2)cc1,0.1,0.9,6.3,90.8*
CCOCC(=O)Nc1nc2ccc(S(C)(=O)=O)cc2s1,0.9,0.8,23.6,5.2
CC(=NC1CCCCC1)C1=C(O)c2ccccc2C1=O,0.1,0.1,86.5*,87.1*
O=C(NCCO)NC(=S)c1ccccc1,1,1,1.0,2.2
Cc1cc(N2CCCC2=O)cc(C)c1S(=O)(=O)NCCOc1ccccc1,0.1,0.1,91.5*,88.4*
COc1ccc(OC)c(C2C(C(=O)O)c3ccccc3C(=O)N2C)c1 (stereo unspecified),1,0.9,7.6,-1.5
O=C(Nc1ccc2c(c1)oc1ccccc12)N1CCOCC1,0.6,0.9,12.2,35.7
O=C(Nc1ccc(Cl)cc1)C1=Cc2ccccc2OC1,0.7,0.9,10.2,29.2
CC(C)CNC1=CC(=O)CC(c2ccco2)C1 (stereo unspecified),0.4,0.8,21.7,55.4*
O=[N+]([O-])c1ccc(NCCCNS(=O)(=O)c2ccc(Cl)cc2)c(Cl)c1,0.3,0.5,49.1,71.9*
CCN(Cc1ccccc1)C(c1ccc(C)cc1)c1nnnn1C(C)(C)CC (stereo unspecified),0.6,0.6,36.7,38.8
COc1ccc(C(N)CCc2ccco2)cc1 (stereo unspecified),0.7,0.9,14.3,30.3
Cc1ccc(S(=O)(=O)Cc2ccc(C(=O)N3CCc4ccccc4C3)o2)cc1,0.1,0.4,56.1*,92.1*
Cc1cc(-c2nsc(=O)o2)c(S(C)(=O)=O)s1,0.9,0.8,16.6,9.6
COc1ccc(-c2noc(-c3ccccc3Cl)n2)cc1OC,0.9,1,-3.3,14.7
CC1CC(=O)c2cn3c(nc2C1)nc1ccccc13 (stereo unspecified),1.1,1,-3.6,-9.7
Cc1ccc(S(=O)(=O)N2CCCC(C(=O)NCc3cccnc3)C2)cc1Cl (stereo unspecified),0.1,0.8,23.2,86.1*
COC(=O)C1=C(C)NC(=O)CC1c1cccc(OC)c1OC (stereo unspecified),0.8,0.9,9.0,17.1
O=C(Nc1ncc(Cc2cccc(Cl)c2Cl)s1)c1ccc([N+](=O)[O-])cc1,1,0.9,10.3,4.8
SMILES,CYP2C19 act,CYP2C9 activ,CYP2C9 inh,CYP2C19 inhib
CCC(CC)C(=O)Nc1cccc(/C(C)=N/NC(=O)c2ccccc2Cl)c1,0.5,0.6,41.7,51.3*
Cc1ccsc1C(=O)OCC(=O)N1CC(=O)Nc2ccccc21,0.9,1.3,-32.2,10.3
COc1cc(C2C(C(C)=O)=C(O)C(=O)N2CCc2ccc(OC)c(OC)c2)ccc1O (stereo unspecified),1.1,1.1,-9.1,-9.8
CC(C)CC(=O)c1c[nH]c(C(=O)NCCCn2ccnc2)c1,0.6,0.2,82.0*,40.9
COc1ccccc1-c1nc(-c2ccc(Br)o2)no1,0.7,1.3,-27.8,27.9
COc1cccc(C(=O)N/N=C2/SCC(=O)N2CCc2ccc(OC)c(OC)c2)c1,0.8,0.7,33.2,24.2
COCc1cc(C)nc2sc(C(=O)N3CCCC3)c(N)c12,0.9,0.8,16.0,13.6
CCOC(=O)N1CCN(C(=O)c2ccccc2CCc2ccccc2)CC1,0.2,0.1,87.1*,77.2*
CC(C)c1cc(=O)oc2c3c4c(cc12)CCCN4CCC3,0.1,0.9,12.6,86.9*
COc1cc(Cl)c(S(=O)(=O)NCCN2CCOCC2)cc1Cl,0.2,2*,-99.4,81.7*
Cn1c(N)c(C(=O)COC(=O)CCCc2c[nH]c3ccccc23)c(=O)n(C)c1=O,0.8,0.5,48.2,16.1
CCN1C(=O)/C(=C2/Sc3ccc(OC)cc3N2C)SC1=Nc1cccc(O)c1,0.6,0.4,55.1*,36.4
CN(CC(=O)Nn1cnnc1)S(=O)(=O)c1ccccc1,0.3,0.7,26.5,73.0*
CCOC(=O)c1c(NC(=O)c2ccco2)sc2c1CCCC2,0.9,0.4,55.8*,13.7
O=C(O)CC(c1cccc2ccccc12)n1cccc1 (stereo unspecified),0.8,0.5,50.8*,23.4
O=C(c1ccncc1)N1C2C=CC(C2)C1(C(F)(F)F)C(F)(F)F (stereo unspecified),0.8,0.4,60.6*,22.6
COc1cccc(CNCCSc2nnnn2C)c1,0.3,1.1,-10.7,71.2*
O=c1cc(CO)occ1OCc1ccccc1,1.1,1.1,-7.1,-10.7
Cc1ccc(SCCC(=O)N2CCOCC2)cc1,0,0.9,14.7,95.1*
O=C(NCCCN1CCOCC1)c1cccs1,1,1.2,-17.2,-3.5
COCC(=O)Nc1cc(C(=O)Nc2cccc(C)c2C)ccc1Cl,1,0.4,58.5*,0.0
Cc1nn2c(c1-c1ccc(Cl)cc1)N=C(c1ccco1)CC2c1ccccc1 (stereo unspecified),0.8,0.3,72.6*,24.9
COc1ccc2c(c1)c(=O)cc(C)n2CC(=O)NCc1ccco1,0.5,0.9,6.0,49.9
Clc1cc(Br)ccc1OCCOCCN1CCOCC1,0.2,1,-2.0,81.0*
Cc1ccc(C(=O)c2cncc(Br)c2)cc1,0.6,0.8,18.1,44.1
SMILES,CYP2C19 act,CYP2C9 activ,CYP2C9 inh,CYP2C19 inhib
COc1ccc(N=C2S/C(=C\c3ccc(N4CCOCC4)o3)C(=O)N2CCc2c[nH]c3ccccc23)cc1,0.7,0.4,64.4*,32.0
COc1ccc(/C=N/NC(=O)c2nonc2C)cc1,0.2,0.7,27.4,79.9*
CCOC1(OCC)C(c2ccc(Cl)cc2)C(C#N)(C#N)C1(OCC)OCC (stereo unspecified),0.6,0.5,48.5,40.4
CCCS(=O)(=O)N1CCC(C(=O)N2CCc3ccccc3C2)CC1,0.7,1,-0.1,33.9
O=C(c1ccc(CNS(=O)(=O)c2ccccc2)cc1)N1CCN(Cc2ccccc2)CC1,0.6,0.5,45.7,40.9
CCCCn1c(SCC(=O)NC(=O)NCc2ccco2)nc2cc(S(N)(=O)=O)ccc21,0.9,0.8,16.6,8.0
Cc1ccc(-c2nnn(CC(=O)Nc3ccccc3-c3ccccc3)n2)c(-n2cnnn2)c1,0.6,0.5,52.2*,35.9
CCN1C(=O)C2C(C1=O)N1C(c3cccs3)C3C(=O)N(CC)C(=O)C3N1C2c1cccs1 (stereo unspecified),1,1,-1.8,1.0
